From PubChem
Shown are actives, neighbours in structure and some others; about 0.75% of the full set was active somewhere.
Sa RN4220 lethal – S. aureus RN4220 growth inhibition; 330,000 compounds, 0.33% hits; inhibition, % (test concentration not listed); OD600, 16 h; AID 1259311; in the data active = inhibition above about 85%;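 also: plate controls were untreated cells for no effect and reference antibiotic for full effect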
BioA inh – blocks M. tuberculosis BioA enzyme activity. purified M. tuberculosis BioA enzyme, plate reader. inhibition, % at 9.99 µM. 360,000 compounds, 0.096% hits; in the data active = inhibition above about 40%
Mtb hypoxia rep – inhibitors of hypoxia-regulated fluorescent reporter in Mycobacterium tuberculosis | M. tuberculosis hypoxia-regulated fluorescent reporter, fluorescence | fluorescence inhibition, % (no concentration beside the values) | 300,000 compounds, 0.1% hits; in the data active = fluorescence inhibition mostly above about 23%, no sharp cut-off; inactive = mostly below about 17%
Y pestis TopoI – inhibitors of Yersinia pestis topoisomerase I; Y. pestis Topo-I cleavage product accumulation, plate reader; activity, % at 10 µM; 360,000 compounds, 0.064% hits; AID 504884; in the data active = activity above about 50%, passing the limit was not always enough
ugtP null kill – compounds lethal to S. aureus RN4220 ugtP deletion mutant. 330,000 compounds, 0.54% hits. OD600 growth, 16 h. growth inhibition, % (no concentration beside the values); in the data active = growth inhibition above about 68%;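 also: plate controls were untreated wells for no effect and antibiotic for full effect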
TcdB inh – inhibitors of Clostridioides difficile toxin B glycohydrolase; AID 652162; 350,000 compounds, 0.24% hits; TcdB glycohydrolase enzymatic assay, plate reader; inhibition, % at 9.99 µM; in the data active = inhibition above about 10%
The depositor's hits bear a star; ! = a repeat was not active.

Results for O=C(Nc1nc(-c2ccccc2)c(-c2ccccc2)o1)c1ccc(F)cc1 ?
Sa RN4220 lethal: 99.1*; BioA inh: -2.5; Mtb hypoxia rep: 10.8; Y pestis TopoI: 4.2; ugtP null kill: 96.1*

What do the screens show for `CC(=NOCC(=O)NC12CC3CC(CC(C3)C1)C2)c1cc2ccccc2o1`?
Sa RN4220 lethal: -8.7; Mtb hypoxia rep: 0.4; ugtP null kill: 33.9

How did O=C(NC1CCN(Cc2ccccc2)CC1)c1cccc(Br)c1 do in these assays?
Sa RN4220 lethal: -2.2; BioA inh: -3.9; Mtb hypoxia rep: 10.7; Y pestis TopoI: -5.9; ugtP null kill: 14.4; TcdB inh: 0.1

Results for COc1ccc(C(=O)NC(=S)Nc2ccc(N3CCN(C(C)=O)CC3)cc2)cc1[N+](=O)[O-] ?
Sa RN4220 lethal: 3.9; Mtb hypoxia rep: 13.8; Y pestis TopoI: 10.4; ugtP null kill: 99.2*; TcdB inh: -0.1

What do the screens show for `O=C(c1ccc2c(c1)N(Cc1ccccc1F)C(=O)c1ccccc1S2)N1CCOCC1`?
Sa RN4220 lethal: 2.6; Mtb hypoxia rep: 11.9; ugtP null kill: 4.3; TcdB inh: 10.1*

How did Cc1ccc(CSC2=Nc3ccccc3C3=NC(=O)CN23)cc1 do in these assays?
Sa RN4220 lethal: -1.4; Mtb hypoxia rep: 12.0; Y pestis TopoI: 157.1*; ugtP null kill: 7.4; TcdB inh: 0.8

How did CN(C)CCCNC(=O)c1ccccn1 do in these assays?
Sa RN4220 lethal: 1.0; BioA inh: -2.6; Mtb hypoxia rep: 3.3; Y pestis TopoI: 12.8; ugtP null kill: 0.6

Results for O=C(Cc1cccc2ccccc12)NN=Cc1ccc2cccc(O)c2n1 ?
Sa RN4220 lethal: 0.1; Mtb hypoxia rep: -5.1; ugtP null kill: -8.3

What do the screens show for `NC(=O)c1c(N=Cc2cccnc2)sc2c1CCCC2`?
Sa RN4220 lethal: 1.1; Mtb hypoxia rep: 19.7; ugtP null kill: 2.9

How did COc1ccc(C)cc1Nc1nc(-c2ccccc2O)nc2ccccc12 do in these assays?
Sa RN4220 lethal: 52.8; BioA inh: -0.9; Mtb hypoxia rep: 2.9; Y pestis TopoI: 3.3; ugtP null kill: 91.3*; TcdB inh: 1.3

Results for Cc1ccn2c(Cc3ccccc3)c(-c3ccc(F)cc3)nc2c1 ?
BioA inh: -0.9; Y pestis TopoI: 42.6; TcdB inh: 10.1*

Results for CN1CCN(C(=O)c2ccc(CS(=O)Cc3ccc(Cl)cc3)o2)CC1 (centres undefined) ?
Sa RN4220 lethal: 1.6; BioA inh: -0.7; Mtb hypoxia rep: 4.8; Y pestis TopoI: -7.3; ugtP null kill: 10.0; TcdB inh: -1.6

What do the screens show for `CCCCCCCN1C(N(C)C)=NC[C@@H]1Cc1ccccc1`?
Sa RN4220 lethal: -9.9; BioA inh: 3.1; Mtb hypoxia rep: 9.9; Y pestis TopoI: 11.1; ugtP null kill: -3.4; TcdB inh: 13.2*

How did COc1ccc(NC(=S)NC(=O)/C=C/c2cccs2)cc1 do in these assays?
Sa RN4220 lethal: 0.7; Mtb hypoxia rep: 25.4; Y pestis TopoI: 5.2; ugtP null kill: 83.9*; TcdB inh: 0.6

How did CCc1cc(-c2n[nH]c(C)c2-c2nc(C)cs2)c(O)cc1OC do in these assays?
Sa RN4220 lethal: -4.5; Mtb hypoxia rep: -7.8; Y pestis TopoI: 24.1; ugtP null kill: -22.5; TcdB inh: 11.9*

Results for Cc1ccccc1NC(=O)CCc1c(C)nn(-c2ccc(N3CCOCC3)nn2)c1C ?
Sa RN4220 lethal: 0.4; BioA inh: 2.3; Mtb hypoxia rep: -3.8; Y pestis TopoI: -3.6; ugtP null kill: -7.2; TcdB inh: -5.6

What do the screens show for `Cc1ccc(-c2nnc(N3CCC(C)CC3)c3ccccc23)cc1`?
Sa RN4220 lethal: -1.6; Mtb hypoxia rep: 9.9; Y pestis TopoI: -10.8; ugtP null kill: -9.3; TcdB inh: -1.1

Results for COc1cc(/C=C/C(=O)OCC(=O)Nc2ccc3c(c2)OCCO3)ccc1O ?
Sa RN4220 lethal: -0.1; BioA inh: -0.2; Mtb hypoxia rep: 5.8; Y pestis TopoI: -12.4; ugtP null kill: 2.0

Results for CC(C)Cn1c(=O)c(C(=O)Nc2ccccc2S(N)(=O)=O)c(O)c2ccccc21 ?
Sa RN4220 lethal: 82.2; BioA inh: -1.8; Mtb hypoxia rep: -7.7; Y pestis TopoI: -6.4; ugtP null kill: 62.1; TcdB inh: 0.9

What do the screens show for `CC(=O)OC1CC[C@@]2(C)C(=CCC3C2CC[C@]2(C)C(=O)CCC32)C1` (some centres undefined)?
Sa RN4220 lethal: -4.9; Mtb hypoxia rep: -2.6; ugtP null kill: 87.1*

What do the screens show for `NC1=NCC(Cc2ccc(O)cc2)N1CCC12CC3CC(CC(C3)C1)C2` (centres undefined)?
Sa RN4220 lethal: 100.5*!; Mtb hypoxia rep: 8.4; ugtP null kill: 100.8*!

How did CCn1c(C)nc2cc(C(=O)N/N=C/c3ccc(OC)c(O)c3)ccc21 do in these assays?
Y pestis TopoI: -7.1; TcdB inh: 10.8*

How did Cc1ccc(C)c(NC(=O)C(OC(=O)c2ccc(CO)cc2)c2ccccc2)c1 (centres undefined) do in these assays?
Sa RN4220 lethal: -3.2; BioA inh: -0.6; Mtb hypoxia rep: 0.2; Y pestis TopoI: 1.5; ugtP null kill: -3.2; TcdB inh: 1.2

What do the screens show for `Cc1cc(OCC(=O)ON=C(N)c2ccccc2)ccc1Br`?
Sa RN4220 lethal: 1.6; Mtb hypoxia rep: 1.1; ugtP null kill: 7.7

What do the screens show for `Fc1ccc(-c2csc(=S)[nH]2)cc1`?
Sa RN4220 lethal: -0.6; Mtb hypoxia rep: -2.0; Y pestis TopoI: 7.2; ugtP null kill: 1.9; TcdB inh: 19.4*

How did CN1/C(=C/c2cc[n+](C)c3ccccc23)C=Cc2ccccc21 do in these assays?
Sa RN4220 lethal: 99.5*; Mtb hypoxia rep: 22.2; Y pestis TopoI: -51.8; ugtP null kill: 95.7*

How did C#Cc1ccc(C2C=C(C(=O)N3CCOCC3)OC(OCCCCO)C2)cc1 (centres undefined) do in these assays?
Sa RN4220 lethal: 4.8; Mtb hypoxia rep: 18.3; ugtP null kill: 2.6

How did CC(C)CC(=O)NC(=S)Nc1ccc(S(=O)(=O)N2CCCC2)cc1 do in these assays?
Sa RN4220 lethal: 4.3; Mtb hypoxia rep: 5.9; Y pestis TopoI: -8.0; ugtP null kill: 86.9*; TcdB inh: 0.3

What do the screens show for `COc1ccc(OCC(O)CN(C)C(=O)C=Cc2cccc([N+](=O)[O-])c2)cc1` (centres undefined)?
Sa RN4220 lethal: 10.1; Mtb hypoxia rep: -2.2; ugtP null kill: 4.8

Results for O=C(CCc1ccccc1)NN=Cc1cc2c(cc1Br)OCO2 ?
Sa RN4220 lethal: -4.9; Mtb hypoxia rep: 5.4; ugtP null kill: -6.6

How did Cc1c(C(=O)OCC(=O)N(CC(C)C)c2c(N)n(Cc3ccccc3)c(=O)[nH]c2=O)oc2ccccc12 do in these assays?
Sa RN4220 lethal: 1.7; BioA inh: -0.8; Mtb hypoxia rep: 2.1; Y pestis TopoI: 82.0*; ugtP null kill: 2.6; TcdB inh: 4.8

What do the screens show for `Cc1c(O)ccc(NC(=O)/C=C/c2ccccc2)c1C`?
Sa RN4220 lethal: 2.8; Mtb hypoxia rep: 15.0; Y pestis TopoI: 1.1; ugtP null kill: -3.6; TcdB inh: 17.4*

What do the screens show for `C[C@@H]1CN(c2c(F)c(F)c3c(=O)c(C(=O)O)cn(C4CC4)c3c2F)C[C@H](C)N1`?
Sa RN4220 lethal: 95.8*; BioA inh: 2.3; Y pestis TopoI: -9.2; ugtP null kill: 96.6*; TcdB inh: 0.6

Results for O=C1c2ccccc2C(=O)c2c1ccc(O)c2O ?
BioA inh: -2.5; Y pestis TopoI: -7.0; TcdB inh: 0.8

How did CC(=O)c1cccc(NC(=O)CCc2nnc3ccc(N4CCN(C)CC4)nn23)c1 do in these assays?
Sa RN4220 lethal: 5.6; BioA inh: -1.9; Mtb hypoxia rep: -7.7; Y pestis TopoI: 4.2; ugtP null kill: 11.7; TcdB inh: 0.5
